From the supplement of paper PMC4206461
Unmarked numbers belong to inactive results.

test system: Pseudomonas aeruginosa PA14 dppA1-A5 penta mutant + pBBR5.DppA1 (PA14_58350); assay: respiration area under curve with compound as sole nitrogen source, 24 h (OmniLog AUC (arbitrary units)); higher = more respiration / better utilisation as nitrogen source, active = 2000 or more
Method: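 Biolog Phenotype MicroArray plates PM6-PM8: each di/tripeptide is the sole nitrogen source. Tetrazolium reduction was read in the OmniLog for 24 h at 37°C and summarised as area under the respiration curve (arbitrary units). Values below 2000 count as no respiration. Strain is the SBP penta mutant complemented with DppA1 on a plasmid under its native promoter. Lys/His/Cys peptides are excluded.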

| SMILES | respiration area under curve |
| --- | --- |
| CSCC[C@H](N)C(=O)N[C@H](C(=O)O)[C@@H](C)O (plate: PM8) | 1950 |
| N[C@@H](Cc1ccc(O)cc1)C(=O)N[C@@H](Cc1c[nH]c2ccccc12)C(=O)O (plate: PM7) | 2730 (active) |
| N[C@@H](CC(=O)O)C(=O)N[C@@H](Cc1ccccc1)C(=O)O (plate: PM6) | 1720 |
| NC(N)=NCCC[C@H](NC(=O)[C@@H](N)Cc1c[nH]c2ccccc12)C(=O)O (plate: PM7) | 12000 (active) |
| NCC(=O)N[C@@H](CCCN=C(N)N)C(=O)O (plate: PM6) | 7640 (active) |
| O=C(O)[C@H](CO)NC(=O)[C@@H]1CCCN1 (plate: PM8) | 5440 (active) |
| C[C@H](NC(=O)[C@@H](N)[C@@H](C)O)C(=O)O (plate: PM7) | 8470 (active) |
| CC(C)C[C@H](NC(=O)[C@@H](N)CO)C(=O)O (plate: PM7) | 6240 (active) |
| C[C@H](NC(=O)CN)C(=O)O (plate: PM6) | 2380 (active) |
| CSCC[C@H](N)C(=O)N[C@H](C(=O)O)C(C)C (plate: PM7) | 3360 (active) |

test system: Pseudomonas aeruginosa PA14 wild type; assay: as above
Method: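 Biolog Phenotype MicroArray plates PM6-PM8: each di/tripeptide is the sole nitrogen source (IF-0 medium with succinate/ferric citrate and dye mix A). Tetrazolium reduction was read in the OmniLog every 15 min for 24 h at 37°C and summarised as area under the respiration curve (arbitrary units). The paper counts values below 2000 as no respiration and above 8000 as solid respiration. Replicate datasets are averaged.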

| SMILES | respiration area under curve |
| --- | --- |
| CSCC[C@H](N)C(=O)N[C@H](C(=O)O)[C@@H](C)O (plate: PM8) | 4350 (active) |
| CC(C)C[C@H](N)C(=O)NCC(=O)NCC(=O)O (plate: PM8) | 10400 (active) |
| O=C(O)[C@@H]1CCCN1C(=O)[C@@H]1CCCN1 (plate: PM7) | 10500 (active) |
| NC(N)=NCCC[C@H](N)C(=O)N[C@@H](CCC(=O)O)C(=O)O (plate: PM6) | 9830 (active) |
| N[C@@H](Cc1ccc(O)cc1)C(=O)N[C@@H](Cc1c[nH]c2ccccc12)C(=O)O (plate: PM7) | 3280 (active) |
| N[C@@H](Cc1ccc(O)cc1)C(=O)N[C@@H](Cc1ccccc1)C(=O)O (plate: PM7) | 6680 (active) |
| N[C@@H](CC(=O)O)C(=O)N[C@@H](Cc1ccccc1)C(=O)O (plate: PM6) | 3070 (active) |
| C[C@H](NC(=O)[C@@H](N)CCCN=C(N)N)C(=O)O (plate: PM6) | 9790 (active) |
| NC(N)=NCCC[C@H](NC(=O)[C@@H](N)Cc1c[nH]c2ccccc12)C(=O)O (plate: PM7) | 13500 (active) |
| NCC(=O)NCC(=O)O (plate: PM6) | 3270 (active) |
| NCC(=O)N[C@@H](CCCN=C(N)N)C(=O)O (plate: PM6) | 8640 (active) |
| CC[C@H](C)[C@H](N)C(=O)N[C@@H](CC(C)C)C(=O)O (plate: PM8) | 6290 (active) |
| CC(C)C[C@H](NC(=O)[C@@H](N)Cc1ccc(O)cc1)C(=O)O (plate: PM7) | 7880 (active) |
| NC(=O)CC[C@H](NC(=O)[C@@H](N)Cc1ccc(O)cc1)C(=O)O (plate: PM7) | 13000 (active) |
| C[C@@H](N)C(=O)NCC(=O)NCC(=O)O (plate: PM8) | 211 |
| N[C@@H](CCC(=O)O)C(=O)N[C@@H](Cc1c[nH]c2ccccc12)C(=O)O (plate: PM6) | 2740 (active) |
| CC[C@H](C)[C@H](NC(=O)CNC(=O)CN)C(=O)O (plate: PM8) | 10400 (active) |
| O=C(O)[C@H](Cc1ccccc1)NC(=O)[C@@H]1CCCN1 (plate: PM7) | 7250 (active) |

| SMILES | respiration area under curve |
| --- | --- |
| CC(C)[C@H](N)C(=O)N[C@@H](Cc1ccc(O)cc1)C(=O)O (plate: PM7) | 8020 (active) |
| N[C@@H](Cc1ccccc1)C(=O)NCC(=O)O (plate: PM7) | 7630 (active) |
| C[C@@H](O)[C@H](N)C(=O)N[C@@H](CC(=O)O)C(=O)O (plate: PM8) | 5680 (active) |
| N[C@@H](Cc1ccccc1)C(=O)N1CCC[C@H]1C(=O)O (plate: PM7) | 11400 (active) |
| C[C@@H](O)[C@H](NC(=O)CN)C(=O)O (plate: PM6) | 5430 (active) |
| O=C(O)[C@H](CO)NC(=O)[C@@H]1CCCN1 (plate: PM8) | 8750 (active) |
| CC(C)C[C@H](NC(=O)[C@@H](N)CCCN=C(N)N)C(=O)O (plate: PM6) | 9430 (active) |
| C[C@H](NC(=O)[C@@H](N)[C@@H](C)O)C(=O)O (plate: PM7) | 10500 (active) |
| CC(C)C[C@H](NC(=O)[C@@H](N)CO)C(=O)O (plate: PM7) | 7960 (active) |
| CC(C)C[C@H](N)C(=O)N[C@@H](CO)C(=O)O (plate: PM7) | 13500 (active) |
| C[C@H](NC(=O)CN)C(=O)O (plate: PM6) | 4610 (active) |
| CC(C)[C@H](NC(=O)[C@@H](N)Cc1ccccc1)C(=O)O (plate: PM8) | 6870 (active) |
| NC(CO)C(=O)NC(CCC(=O)O)C(=O)O (stereo unspecified) (plate: PM8) | 5470 (active) |
| CSCC[C@H](N)C(=O)N[C@H](C(=O)O)C(C)C (plate: PM7) | 4480 (active) |
| N[C@@H](CO)C(=O)N1CCC[C@H]1C(=O)O (plate: PM7) | 14600 (active) |
| C[C@@H](O)[C@H](N)C(=O)N[C@@H](Cc1ccccc1)C(=O)O (plate: PM8) | 8640 (active) |
| CC(C)[C@H](N)C(=O)NCC(=O)O (plate: PM7) | 9460 (active) |
| CC(C)[C@@H](NC(=O)CN)C(=O)O (plate: PM8) | 0 |
